Measurements from publication PMC8384837, “Expanding the binding specificity for RNA recognition by a PUF domain”.

Target: PUM1 PUF domain R5-RSQ (Homo sapiens, UniProt Q14671 828-1176, C1007R;R1008S)
Test: yeast three-hybrid, YBZ-1, SC-Leu-His + 0.5 mM 3-AT, 4 days
Conditions: tags: N-Gal4 AD-HA kept; label: inside an RPR1-promoter hybrid RNA with tandem MS2 sites; ssRNA
Procedure, shortened: (§1)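 The interaction score is the logarithmic change in variant frequency from input to selection. It uses log2, with a pseudocount of 1 for absent variants, and frequencies came from PCR-amplified, Illumina-sequenced repeat regions. The libraries were Pumilio-1 PUF domains randomized at the three base-contacting residues per repeat, co-expressed with matching RNA elements in strain YBZ-1 (LexA–MS2 coat fusion, HIS3 reporter). Plating lasted four days on SC-Leu (input) or SC-Leu-His + 0.5 mM 3-AT (selection).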

Sequence	binding signal
GGCUAGAACUAGUGGAUCCCCCGGCGCCCGGCGGCUCGAGCCCGGGUAAGUGUCAAUAGUCUGCAUGCCGCCGGGCGCCAUGCCUGCAGGUCGACUCUAGAAAACAUG	4.6 log2 enrichment (interaction score)
GGCUAGAACUAGUGGAUCCCCCGGCGCCCGGCGGCUCGAGCCCGGGUAAGUGUUAAUAGUCUGCAUGCCGCCGGGCGCCAUGCCUGCAGGUCGACUCUAGAAAACAUG	4.05 log2 enrichment (interaction score)
GGCUAGAACUAGUGGAUCCCCCGGCGCCCGGCGGCUCGAGCCCGGGUAAGUGUAAAUAGUCUGCAUGCCGCCGGGCGCCAUGCCUGCAGGUCGACUCUAGAAAACAUG	1.05 log2 enrichment (interaction score)

Target: PUM1 PUF domain R4-SRM (Homo sapiens, UniProt Q14671 828-1176, N971S;H972R;Q975M)
Test: as above
Conditions: tags: N-Gal4 AD-HA kept; label: inside an RPR1-promoter hybrid RNA with tandem MS2 sites; ssRNA
Procedure, shortened: as §1

Sequence	binding signal
GGCUAGAACUAGUGGAUCCCCCGGCGCCCGGCGGCUCGAGCCCGGGUAAGUGUACAUAGUCUGCAUGCCGCCGGGCGCCAUGCCUGCAGGUCGACUCUAGAAAACAUG	2.16 log2 enrichment (interaction score)
GGCUAGAACUAGUGGAUCCCCCGGCGCCCGGCGGCUCGAGCCCGGGUAAGUGUAUAUAGUCUGCAUGCCGCCGGGCGCCAUGCCUGCAGGUCGACUCUAGAAAACAUG	2.54 log2 enrichment (interaction score)
GGCUAGAACUAGUGGAUCCCCCGGCGCCCGGCGGCUCGAGCCCGGGUAAGUGUAAAUAGUCUGCAUGCCGCCGGGCGCCAUGCCUGCAGGUCGACUCUAGAAAACAUG	3.86 log2 enrichment (interaction score)

Target: PUM1 PUF domain R5-RHV (Homo sapiens, UniProt Q14671 828-1176, C1007R;R1008H;Q1011V)
Test: as above
Conditions: tags: N-Gal4 AD-HA kept; label: inside an RPR1-promoter hybrid RNA with tandem MS2 sites; ssRNA
Procedure, shortened: as §1

Sequence	binding signal
GGCUAGAACUAGUGGAUCCCCCGGCGCCCGGCGGCUCGAGCCCGGGUAAGUGUCAAUAGUCUGCAUGCCGCCGGGCGCCAUGCCUGCAGGUCGACUCUAGAAAACAUG	5.74 log2 enrichment (interaction score)
GGCUAGAACUAGUGGAUCCCCCGGCGCCCGGCGGCUCGAGCCCGGGUAAGUGUUAAUAGUCUGCAUGCCGCCGGGCGCCAUGCCUGCAGGUCGACUCUAGAAAACAUG	5.95 log2 enrichment (interaction score)
GGCUAGAACUAGUGGAUCCCCCGGCGCCCGGCGGCUCGAGCCCGGGUAAGUGUAAAUAGUCUGCAUGCCGCCGGGCGCCAUGCCUGCAGGUCGACUCUAGAAAACAUG	2.87 log2 enrichment (interaction score)

Target: PUM1 PUF domain R3-EFT (Homo sapiens, UniProt Q14671 828-1176, C935E;R936F;Q939T)
Test: as above
Conditions: tags: N-Gal4 AD-HA kept; label: inside an RPR1-promoter hybrid RNA with tandem MS2 sites; ssRNA
Procedure, shortened: as §1

Sequence	binding signal
GGCUAGAACUAGUGGAUCCCCCGGCGCCCGGCGGCUCGAGCCCGGGUAAGUGUAAUUAGUCUGCAUGCCGCCGGGCGCCAUGCCUGCAGGUCGACUCUAGAAAACAUG	2.45 log2 enrichment (interaction score)
GGCUAGAACUAGUGGAUCCCCCGGCGCCCGGCGGCUCGAGCCCGGGUAAGUGUAAGUAGUCUGCAUGCCGCCGGGCGCCAUGCCUGCAGGUCGACUCUAGAAAACAUG	3.92 log2 enrichment (interaction score)
GGCUAGAACUAGUGGAUCCCCCGGCGCCCGGCGGCUCGAGCCCGGGUAAGUGUAAAUAGUCUGCAUGCCGCCGGGCGCCAUGCCUGCAGGUCGACUCUAGAAAACAUG	4.71 log2 enrichment (interaction score)
